Assay outcomes from PubChem BioAssay.
BL2 CD40 inh = CD40 pathway inhibition in BL2 cells; BL2 NF-kB luciferase reporter, CD40L-induced, 4 h; inhibition, % at 10 µM; actives 0.94% (n = 83,000); AID 1053188;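 active = mean inhibition of at least 50% with a set share of replicates also reaching that level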
Numbers stand for hits; - = inactive; [ ] = dose if it differs, or a comment. This is one part of a sample in which hits are shown more often than they occur.

SMILES	BL2 CD40 inh
N#C[C@@H]1[C@H](c2ccc(C#CC3CCCCC3)cc2)[C@H](CO)N1C(=O)Nc1ccc(F)cc1	84.2[25 µM]
O=C1CNC[C@H]2[C@H](c3ccc(C#CC4CCCCC4)cc3)[C@@H](CO)N12	-
CC(C)(C)[S@@](=O)N1Cc2cc(C(=O)NCCc3ccncc3)nc(-c3cccc(-c4ccc(C#N)cc4)c3)c2[C@H]1CCO	-
Cc1ccccc1S(=O)(=O)N1[C@H](CO)[C@@H](c2ccc(C#CC3CCCC3)cc2)[C@@H]1C#N	-
COc1ccccc1CN(C)C[C@H]1OCc2ccccc2-c2ccccc2C(=O)N([C@@H](C)CO)C[C@H]1C	-
COc1cc2cc(C(=O)Nc3ccc4c(c3)OCCO4)[nH]c2cc1OC	60
CN(C)c1ncnc(N(C)C)c1[N+](=O)[O-]	-
Cc1nn(C)cc1NC(=O)C[C@H]1CC[C@H]2[C@H](COc3ccc(NC(=O)C4CCOCC4)cc3C(=O)N2C)O1	-
O=C(C[C@@H]1CC[C@@H]2[C@H](COC[C@H](O)CN2Cc2cc(F)cc(F)c2)O1)Nc1nccs1	-
Cc1ccc(-n2ccnc(SCC(=O)NCCc3ccccc3)c2=O)cc1F	54
CN(C)C(=O)c1ccc(-c2cccc(-c3nc(C(=O)NC4CCC4)cc4c3[C@H](CCO)N([S@@](=O)C(C)(C)C)C4)c2)cc1	-
CN1C(=O)/C(=N\OC(=O)c2cccc3ccccc23)c2ccccc21	99.4
CC(=O)N1[C@H](CO)[C@H](c2ccc(-c3ccc(F)cc3)cc2)[C@@H]1CNC(=O)C1CC1	-
O=C(C[C@H]1C[C@@H]2c3cc(NC(=O)C4CCOCC4)ccc3O[C@@H]2[C@H](CO)O1)NCc1cc(F)ccc1F	-
Cc1onc(-c2ccccc2)c1C(=O)OCC(=O)c1ccc[nH]1	-
COc1ccc(NC(=O)N(C)C[C@H]2OCc3ccccc3-c3ccccc3C(=O)N([C@@H](C)CO)C[C@H]2C)cc1	-
O=C(Nc1ccccc1F)N1C[C@H]2[C@@H](c3ccccc31)[C@@H](CO)N2C(=O)C1CCCCC1	-
C[C@H]1CN(C)C(=O)Cc2cc(N(C)C)ccc2O[C@@H]1CN(C)S(C)(=O)=O	-
COCC(=O)N1CC(=O)N2[C@H](C1)[C@@H](c1ccc(-c3cccnc3)cc1)[C@@H]2CO	-
N#C[C@@H]1[C@@H](c2ccc(C#Cc3ccccc3F)cc2)[C@H](CO)N1C(=O)c1cccnc1	-
CNC[C@@H]1Oc2ccc(N)cc2CC(=O)N(C)C[C@@H]1C	-
C[C@H](NC(=O)N(C)C[C@@H]1OCc2ccccc2-c2c(n(C)c3ccccc23)C(=O)N([C@@H](C)CO)C[C@H]1C)c1ccccc1	-
CS(=O)(=O)N1C[C@@H]2C(c3ccccc3)[C@H](C1)N2Cc1ccc(F)cc1 (stereo partly drawn)	-
O=C(CC(F)(F)F)N1C[C@@H]2[C@H](c3ccccc31)[C@H](CO)N2C(=O)C1CCCC1	-
N#C[C@H]1[C@@H](c2ccc(C#Cc3ccccc3F)cc2)[C@H](CO)N1C(=O)C1CCC1	-
SMILES	BL2 CD40 inh
Cn1nc(-c2ccc(N3CCOCC3)c(NS(=O)(=O)c3ccccc3)c2)c2ccccc2c1=O	-
C[C@H](NC(=O)[C@H]1[C@H](CO)[C@H]2Cn3c(ccc(-c4ccccc4)c3=O)[C@H]2N1C)c1ccccc1	-
C[C@@H]1CN(C)C(=O)c2cc(N)ccc2O[C@@H]1CN(C)C	-
CCS(=O)(=O)N1CC2(CN(C(=O)c3cccnc3)C2)c2c(n(C)c3cc(OC)ccc23)[C@H]1CO	-
C[C@H](CO)N1C[C@H](C)[C@H](CN(C)S(=O)(=O)c2cccc(F)c2)OCc2ccccc2-c2c(n(C)c3ccccc23)C1=O	-
O=C([C@H]1N[C@H]2c3ccc(/C=C/c4ccccc4)c(=O)n3C[C@H]2[C@@H]1CO)N1CCCCC1	-
C[C@@H]1CN(C)C(=O)c2cc(NS(C)(=O)=O)ccc2O[C@H]1CN(C)S(C)(=O)=O	-
CCOC(=O)c1c(C)[nH]c(C)c1C(=O)COC(=O)CNC(=O)C1CCCCC1	-
COc1ccc2c3c(n(C)c2c1)[C@H](CO)N(C(=O)Nc1ccc(F)cc1)CC31CN(C(=O)Cc2ccncc2)C1	-
CC(C)Cc1ccc(C(C)CC2=CCC(CN(C)C)C2=O)cc1 (stereo not drawn)	94
COc1ccccc1NC(=O)Nc1ccc2c(c1)OCCO2	-
C[C@@H]1C[C@H](Nc2ccccc2)c2ccccc2N1C(=O)c1cccnc1	20
CC(C)(C)NC(=O)/C=C/c1cccs1	-
CC(C)NC(=O)N1[C@H](C#N)[C@@H](c2ccc(C#CC3CCCC3)cc2)[C@@H]1CO	-
CC(C)NC(=O)N(C)C[C@@H]1Oc2ccccc2C(=O)N(C)C[C@@H]1C	-
CN(C)C(=O)C[C@H]1CC[C@@H]2[C@H](COc3ccc(NC(=O)C4CCC4)cc3C(=O)N2C)O1	-
C[C@@H]1CN([C@H](C)CO)C(=O)c2c(c3ccccc3n2C)-c2ccccc2CO[C@@H]1CN(C)S(=O)(=O)c1ccccc1	-
Cn1c(NCc2c(O)ccc3ccccc23)nc2ccccc21	-
C[C@H]1CCCCO[C@@H](CN(C)Cc2ccncc2)[C@@H](C)CN([C@@H](C)CO)C(=O)c2cc(NS(=O)(=O)c3ccc(Cl)cc3)ccc2O1	-
NCc1c(O)ccc2ccccc12	-
C[C@H]1CN([C@@H](C)CO)C(=O)c2c(c3ccccc3n2C)-c2ccccc2CO[C@@H]1CN(C)C(=O)Cc1ccccc1	-
COCC(=O)N1[C@@H](C#N)[C@@H](c2ccc(C#Cc3ccccc3F)cc2)[C@@H]1CO	-
O=C(C[C@H]1CC[C@H](NC(=O)Nc2ccc(C(F)(F)F)cc2)[C@H](CO)O1)NCc1cccc(F)c1	-
COc1ccc2c3c(n(C)c2c1)[C@@H](CO)N(C(=O)Nc1ccc(F)cc1)CC31CN(Cc2ccccc2F)C1	58[25 µM]
C[C@H](CO)N1C[C@H](C)[C@H](CN(C)Cc2cccnc2)OCc2cnnn2CCCC1=O	-
SMILES	BL2 CD40 inh
Cc1ccccc1NC(=O)c1nc(S(C)(=O)=O)ncc1Cl	104
N#C[C@H]1[C@@H](c2ccc(C#CC3CC3)cc2)[C@@H](CO)N1C(=O)c1cccc(F)c1	-
O=C(O)CCCCCN1C(=O)/C(=C/c2cn(-c3ccccc3)nc2-c2cccs2)SC1=S	-
CC(=O)Nc1ccc2c(c1)CC(=O)N(C)C[C@H](C)[C@H](CN(C)C(=O)OC(C)(C)C)O2	-
N#C[C@H]1[C@H](c2ccc(C#CC3CCCCC3)cc2)[C@@H](CO)N1C(=O)Nc1ccc(F)cc1	63[25 µM]
COCC(=O)N1[C@H](C#N)[C@H](c2ccc(C#Cc3ccccc3F)cc2)[C@H]1CO	73[25 µM]
C[C@@H]1CN([C@H](C)CO)C(=O)c2c(c3ccccc3n2C)-c2ccccc2CO[C@H]1CN(C)S(=O)(=O)c1cccc(F)c1	-
CCC(=O)Nc1cc(-c2nn(C)c(=O)c3ccccc23)ccc1N1CCCCC1	48.4
OC1CC2CCC(C1)N2CCCN1c2ccccc2Sc2ccc(Cl)cc21 (stereo not drawn)	54
C[C@@H]1CN([C@H](C)CO)C(=O)CCCn2cc(nn2)CO[C@H]1CN(C)Cc1ccc(C(=O)Nc2ccccc2N)cc1	-
COc1ccc(-c2ccc([C@@H]3[C@@H](CO)N4C(=O)CN(Cc5ccccc5)C[C@H]34)cc2)cc1	-
Cc1cc(Nc2nc3c(c(=O)n(C)c(=O)n3C)n2C)n(-c2ccc(Cl)cc2)n1	-
N#C[C@H]1[C@H](c2ccc(C#Cc3ccccc3F)cc2)[C@@H](CO)N1C(=O)c1cccnc1	70[25 µM]
COc1ccc(-c2ccc([C@H]3[C@@H](C#N)N(C(=O)c4cccc(F)c4)[C@H]3CO)cc2)cc1	57[25 µM]
O=C(CCN1CCCCC1)NCC[C@@H]1CC[C@H](NC(=O)C2CCCCC2)[C@@H](CO)O1	-
O=C(Nc1nc2c(s1)CCCC2)Oc1ccccc1	-
COc1ccc2c3c([nH]c2c1)[C@H](CO)N(C(=O)Nc1ccc(F)cc1)CC31CCN(C(=O)c2ccccc2F)CC1	60[25 µM]
N#C[C@@H]1[C@@H](c2ccc(C#Cc3ccccc3F)cc2)[C@@H](CO)N1C(=O)C1CCCC1	-
C[C@H]1COCc2cnnn2CC[C@@H](Cc2ccccc2)C(=O)N1	-
CO[C@H]1CN(C)C(=O)c2cc(NC(=O)C3CCC3)ccc2OC[C@@H](C)N(Cc2ccc(F)cc2)C[C@@H]1C	-
COc1ccc(-c2ccc([C@@H]3[C@@H](CO)N(C(=O)c4cccc(F)c4)[C@H]3C#N)cc2)cc1	-
N#C[C@@H]1[C@@H](c2ccc(-c3cccc(F)c3)cc2)[C@H](CO)N1C(=O)NC1CCCCC1	-
